# Experimental data: ChEMBL document CHEMBL4513216, “Probing the Open Global Health Chemical Diversity Library for Multistage-Active Starting Points for Next-Generation Antimalarials” (ACS Infect Dis, 2020)
# The campaign covered roughly 69,000 compounds. About 8,600 (12%) showed an effect of 50% or more. Only a selection was taken, and strong results are over-represented in it overall.
# Tested on: Plasmodium berghei
# Assay: Screen against P. berghei liver stage (PbLuc), transformed with Luciferase, at 10uM
# Assay type: functional, HepG2
# Conditions: tested at 10 uM
row,Structure (SMILES),INHIBITION
1,CCc1ccc(-c2cn3c(C(=O)NCC(C)C(=O)NC)csc3n2)cc1 (stereo unspecified),-147%
2,CC(=O)Nn1c(C)cc(CN2CCCN(Cc3ccncc3)CC2)c1C,20.4%
3,c1cncc(CN2CCn3cc(Cn4cccn4)nc3C2)c1,31.7%
4,CCc1nccn1-c1nccnc1C1CCCN(C(=O)COC)C1 (stereo unspecified),48.4%
5,CS(=O)(=O)CCOCCNc1ccc(C(F)(F)F)cc1C#N,-13.4%
6,CC1=C(C#N)C(=O)NC(=O)/C1=C\c1c(C)[nH]n(-c2ccccc2)c1=O,-25.6%
7,O=c1[nH]c(-c2ccccc2)nc2c1CCN(S(=O)(=O)N1CCCC1)C2,9%
8,NC1(C(=O)NCCC2CN(Cc3ccco3)CCO2)CCCC1 (stereo unspecified),20%
9,COCC(C)NC(=O)N1CCN(S(C)(=O)=O)CC1 (stereo unspecified),5.91%
10,CN(C)S(=O)(=O)N1CC[C@]2(C[C@@H](Oc3ncccc3F)CO2)C1,10.1%
11,CCCNC(=O)c1nn(CC)cc1Cl,24.2%
12,O=C(c1ccncn1)N1CCC[C@]2(C[C@H](OCC3CC3)CO2)C1,50.9%
13,CS(=O)(=O)N1CC[C@H]2[C@H](C[C@@H](Cn3cncn3)N2CC2CC2)C1,-28.2%
14,CCC(C)Oc1cc(C(=O)Nc2nnc(C(C)C)[nH]2)ccn1 (stereo unspecified),42.6%
15,CC(=O)c1ccc(-n2c(C)cn(CCS(C)(=O)=O)c2=O)cc1,55.6%
16,CCOC(=O)C1(NCC(=O)Nc2cc(C)ccc2OC)CCCC1,-35%
17,OC(CN(Cc1ccccc1)Cc1cscn1)c1cccs1 (stereo unspecified),9.72%
18,Cc1cc(C(=O)N2CCCCC2c2nc3cc(F)ccc3[nH]2)no1 (stereo unspecified),4.97%
19,O=C(c1ccnnc1)N1C[C@H](OCC2CCOCC2)[C@H]2OCCC[C@H]21,4.68%
20,Cc1nn(C)c(Cl)c1C1CCCN1C(=O)c1csnn1 (stereo unspecified),10%
21,c1ccc(CNc2nc(N3CCOCC3)nc3nccnc23)cc1,30.7%
22,NC(=O)CCN1CCC(C(=O)c2cc(F)ccc2F)CC1,18.2%
23,CCS(=O)(=O)N1CCc2c(CN3CCOCC3)cncc2C1,92.1%

row,Structure (SMILES),INHIBITION
1,Cn1cc(CN2CCn3cc(CNC(=O)CC4CC4)nc3C2)cn1,33.4%
2,CCOc1ccccc1OC1CCN(C(=O)c2[nH]nc(C)c2Br)CC1,2.97%
3,Cc1ncnc2c1CCN(C(=O)Cc1cccc(F)c1)CC2,36.4%
4,Cc1nc(NC(=O)C(C)n2ncc(Br)c2C)sc1C (stereo unspecified),21.5%
5,CNC(=O)C1(C)CN(Cc2cn(C)c3ccc(F)cc23)CCO1 (stereo unspecified),3.48%
6,Cc1ccc(-c2nc(CNCCn3cccn3)cs2)o1,10.8%
7,O=C(NCCc1coc(-c2ccc(F)cc2)n1)NC1CC1,0.914%
8,Cc1cnc(C(=O)N2CCCN(c3nc(C)cs3)CC2)cn1,-5.25%
9,O=C1NCCN1C1CCN(Cc2ccccn2)CC1,-14.2%
10,Cc1noc(C)c1CN1CCCC2(C1)CN(Cc1nccn1C)CCO2 (stereo unspecified),10%
11,c1ccc(CN2CCN(c3ccc4nncn4n3)CC2)nc1,7.67%
12,CCC(CC)C(=O)N1CCC2(C1)CN(c1ccccc1)C(=O)CN2C (stereo unspecified),28.4%
13,CCC[C@H]1CN(c2cncc(C(=O)N(C)C)n2)C[C@@H]1N(C)C,33.7%
14,CCC(=O)N1CCN(S(=O)(=O)c2cccc(F)c2)[C@H]2CS(=O)(=O)C[C@H]21,32.2%
15,Cn1c(=O)n(C)c2nc(Cl)c(CC(=O)c3ccccc3)n2c1=O,-6.47%
16,CCN(CC(=O)NC)C(=O)Cc1csc(C(C)C)n1,62.4%
17,CC(C)[C@H](N)C(=O)N1CCSc2ccccc2C1,-20.5%
18,CS(=O)(=O)N1CCC(CNc2cc(Cl)ccc2C#N)CC1,-13.9%
19,Cc1cc(NCC2CCN(c3ccccc3)C2)n2ncnc2n1 (stereo unspecified),78.9%
20,CC(C)NC(=O)N1CC[C@@H](N(C)C)[C@@H]1Cc1ccncc1,28.2%
21,CC(C)c1cccc(NC(=O)Cn2c(=O)n(C)c(=O)c3sccc32)c1,74.7%
22,COc1ccccc1OCc1cc(C(=O)NC[C@@H]2CCCN2)n[nH]1,82.9%
23,CC(C(=O)Nc1ccc(N2CCOCC2)nc1)n1cncn1 (stereo unspecified),53%

row,Structure (SMILES),INHIBITION
1,O=C(c1cc(-n2cnnn2)ccc1Cl)N1CCOCC1,30.8%
2,CC(=O)N1CCC2(CCN(Cc3ccc(Cl)c(C(F)(F)F)c3)CC2)C1,73%
3,Cc1nnc2n1CCN(Cc1ccc3c(c1)OCCO3)C2,33.8%
4,CC(C)(C)OC(=O)NCCNC(=O)c1ccc2cc[nH]c2c1,-16%
5,CC(=O)NCc1ccc(-c2ccccc2C(=O)O)cn1,-24.5%
6,c1cnc(N2CCC3(CCN(Cc4ccncc4)CC3)CC2)nc1,21.6%
7,CS(=O)(=O)N1CCOCC2(CN(Cc3ccc(F)cc3)CCO2)C1 (stereo unspecified),57.4%
8,CC(=O)NCC(=O)N1CCc2c(CN(C)C)nn(C(C)C)c2C1,34.9%
9,CCN1CC2(CC1=O)CN(Cc1cnn(C)c1)CCN(C(C)=O)C2 (stereo unspecified),-2.53%
10,CC(C)NC(=O)N1CCN(CC2CC2)c2ncccc2C1,30.3%
11,COc1ccc(CN2C[C@H]3CCC[C@@H](CN(C)C4CC4)[C@H]3C2)cn1,-15.3%
12,COCCN1CC2(CCOCC2)c2cc(NC(=O)C3CC=CC3)ccc21,76.5%
13,CCc1c(C)nn2c(O)cc(C3CCN(C(=O)c4ccn(C)n4)C3)nc12 (stereo unspecified),3.623%
14,CCN1CCCC1CNC(=O)c1cc(COc2ccccc2F)[nH]n1 (stereo unspecified),-11.2%
15,CO[C@H]1CC[C@H]2[C@H]1OCCN2Cc1ccc(F)c(F)c1,22.4%
16,COc1cc(C)ccc1OCC(=O)NS(=O)(=O)c1ccc(Br)s1,-2.19%
17,O=C(CS(=O)(=O)Cc1csc(-c2ccc(F)cc2)n1)NCC1CC1,0.991%
18,CCCN1CCN(Cc2cc3cc(OCC)ccc3[nH]c2=O)CC1,6.67%
19,O=C(Nc1cccc(N2CCCC2)c1)C1CCCN1c1nccs1 (stereo unspecified),48.9%
20,Cc1nn(Cn2ccc(C(=O)N3CCC(C)CC3)n2)c(C)c1Cl,-20.8%
21,Cc1cc(C2CCC2)nc(NCC(C)(C)CO)n1,-7.53%
22,CC(C)c1nccn1-c1cccc(C2CCCN2S(=O)(=O)N(C)C)n1 (stereo unspecified),21.9%
23,COCCNC(=O)[C@H]1C[C@@H]2CCN(c3ncccn3)C[C@H]2O1,-56.7%

row,Structure (SMILES),INHIBITION
1,CN1CCCC1CCNC(=O)Nc1ccccc1 (stereo unspecified),27.3%
2,CNS(=O)(=O)c1ccc(CNC(=O)NCC2CCC2)cc1,-75.2%
3,O=S(=O)(c1cn[nH]c1)N1CCCC1c1cc[nH]n1 (stereo unspecified),-12.9%
4,CCc1ncc(CN2CCC(Oc3ccccc3OC)CC2)cn1,-40%
5,CCc1nnsc1C(=O)N1CCOC(c2nc(C)n[nH]2)C1 (stereo unspecified),51.3%
6,Cc1ccc(N(C)S(=O)(=O)c2cc(C(=O)O)cs2)cc1,52.5%
7,Nc1cc(-c2cc(C(=O)O)ccc2Cl)c2cc[nH]c2n1,15.2%
8,COCCNC(=O)c1cc(C(C)C)nc(N2CCCCC2)n1,52.4%
9,CC1(c2ncc(CN(CC(=O)O)Cc3ccccc3)cn2)CCCCO1 (stereo unspecified),16.9%
10,c1cc(-c2ccc3c(c2)C2(CC3)CCN(c3nncs3)CC2)ccn1,15.4%
11,CCOc1ccc(CNCCCn2ccnc2)cc1Cl,-32.1%
12,COc1cccc(C(O)CN2CCN(c3cccc(C)c3)CC2)c1 (stereo unspecified),16%
13,Cc1cc(C)c(CNC(=O)CCC2CCCO2)c(=O)[nH]1 (stereo unspecified),11.45%
14,COc1ccc(OCCN2CCN(Cc3nccn3C)CC2)cc1,14.1%
15,Cc1cc(CNc2cc(-c3ccoc3C)nn2CCO)c(C)o1,43.7%
16,CNC(=O)CN1CCN(C(=O)c2ccn(C)c(=O)c2)CC1,-7.31%
17,CCNc1nc(-c2cccnc2)c(-c2ccnc(NCCO)n2)s1,-80.5%
18,Cc1nc(CN2CCCN(CC(=O)N(C)CCC#N)CC2)no1,36.5%
19,COc1cn(CC(=O)N2CCN(c3ccc(Cl)cc3)CC2)c(C)cc1=O,28.3%
20,O=C1CC2(CCN(Cc3cccnc3)C2)CN1c1ccc2c(c1)OCO2 (stereo unspecified),22.9%
21,COC1CN(C(=O)CC(C)C)CCC(=O)N(C)c2ccccc21 (stereo unspecified),1.8%
22,O=C(NCc1ccccc1)N1Cc2nc(COCC3CC3)oc2C1,44.2%
23,O=C(Nc1cccnc1)c1nn(C2CCS(=O)(=O)C2)c2c1CCCC2 (stereo unspecified),36.6%

row,Structure (SMILES),INHIBITION
1,Cn1ccnc1N1CCN(C(=O)Cc2ccc(F)cc2)CC1,0%
2,Cc1cccc(CN2C(=O)CC[C@@H]3[C@H]2CCN3Cc2nccn2C)n1,40.4%
3,CCn1ccnc1CN1CCCN(C(=O)c2ccnn2C)CC1,16.45%
4,CN1C(=O)CCC12CCCN(Cc1nccs1)C2 (stereo unspecified),59%
5,O=C1CC[C@@H]2[C@@H](CCN2C(=O)c2ccsc2)N1CC1CC1,47.8%
6,CCCc1n[nH]c(C2CN(C(=O)CCCn3ccnc3)CCO2)n1 (stereo unspecified),-18.9%
7,COC(=O)C(NC(=O)CCc1ccco1)c1cc(F)ccc1F (stereo unspecified),-4.16%
8,CCN(CC)C(=O)Cn1ccc2cc(NC(=O)COC)ccc21,-7.267%
9,COC(=O)CC(c1cccnc1)c1oc(C)cc(=O)c1O (stereo unspecified),-14.8%
10,Cc1cc(C(F)(F)F)nc(CCNC(C)Cn2cncn2)n1 (stereo unspecified),8.86%
11,CC(O)c1cn(Cc2ccc(F)cc2)nn1 (stereo unspecified),23.6%
12,CC[C@@H]1N(Cc2ccc(C)o2)CCC[C@]12CCC(=O)N2CCOC,29.3%
13,CCC(c1ccccc1)N1CCN(CCO)CC1 (stereo unspecified),52.1%
14,O=C(c1ccncc1Cl)N1CCN(Cc2ccco2)C(CCO)C1 (stereo unspecified),16.2%
15,CCCc1noc(CN(C)Cc2ccc3c(c2)OCO3)n1,19.3%
16,Cc1ccc(C(=O)N2CCCC(Cn3cc(C(C)(C)N)nn3)C2)s1 (stereo unspecified),64%
17,CCS(=O)(=O)N1CCCn2cnc(COc3cccnc3)c2C1,14.6%
18,c1csc(CCC2CCCCN2Cc2noc(C3CC3)n2)c1 (stereo unspecified),34.9%
19,COc1ccccc1Cc1nnc(SCCS(C)(=O)=O)o1,53.8%
